Source: PubChem BioAssay
Most compounds without a hit are left out; they make up all but 8.9% or so of the library.
ALDH1A1 inh: qHTS Assay for Inhibitors of Aldehyde Dehydrogenase 1 (ALDH1A1). 220,000 tested, 7.3% active. AID 1030, 2008. Potency, µM (series often up to 75.3 µM), inactives show top-dose activity, negative = inhibition, hits mostly inhibitors. Purified ALDH1A1, NADH fluorescence, propionaldehyde substrate. Aldehyde dehydrogenase 1A1 (Homo sapiens), P00352; active = well fitted inhibition curve with a large enough effect, not every such curve was filed as active; inconclusive = small, poorly fitted or top-dose-only effect, or another doubt; inactive = no such curve, though single readings can be large or run the other way;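 also: potency is read from the fitted curve at half-maximal effect; plate controls were no enzyme wells and a reference inhibitor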
Target sequence (P00352 whole entry, looked up): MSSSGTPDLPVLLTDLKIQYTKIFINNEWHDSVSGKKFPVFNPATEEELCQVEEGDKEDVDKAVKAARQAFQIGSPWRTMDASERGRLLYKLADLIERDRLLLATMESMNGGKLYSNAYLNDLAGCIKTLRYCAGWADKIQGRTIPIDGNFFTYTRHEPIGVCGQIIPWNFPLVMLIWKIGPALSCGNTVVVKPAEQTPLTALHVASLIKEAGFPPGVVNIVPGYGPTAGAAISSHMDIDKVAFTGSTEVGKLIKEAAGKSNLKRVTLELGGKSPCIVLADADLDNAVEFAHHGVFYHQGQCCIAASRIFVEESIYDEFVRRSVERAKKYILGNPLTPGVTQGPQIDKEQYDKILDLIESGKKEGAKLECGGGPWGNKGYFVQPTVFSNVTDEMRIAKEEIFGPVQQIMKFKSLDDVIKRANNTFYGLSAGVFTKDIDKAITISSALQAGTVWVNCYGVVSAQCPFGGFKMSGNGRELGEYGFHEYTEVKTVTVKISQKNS
IMPase Li cell: qHTS Assay for Identifying the Cell-Membrane Permeable IMPase Inhibitors: Potentiation with Lithium | CHO-M1 cells, IP1 TR-FRET (IP-One), carbachol + lithium | Potency, µM (series often up to 59.4 µM), without a hit: top-dose activity, negative = IMPase inhibition, most hits filed as inhibitors | 210,000 tested, 0.35% active;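 also: IP1 builds up when IMPase is blocked and the TR-FRET signal falls; potency is read from the fitted curve at half-maximal effect; plate controls were basal vehicle for no effect and high inhibitor control for full effect; nearly all actives have a fitted effect of over 50% in size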
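Lithium-sensitised IP1 accumulation assay; M1-expressing CHO cells treated 30 min at 37C with compound. Competitive antibody detection by time-resolved FRET followed a 10 min room-temperature lysis step.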
HPGD block: qHTS Assay for Inhibitors of HPGD (15-Hydroxyprostaglandin Dehydrogenase); purified HPGD, NADH fluorescence kinetic, PGE2 substrate; 15-hydroxyprostaglandin dehydrogenase [NAD(+)] (Homo sapiens), P15428; 150,000 tested, 4.3% active; Potency, µM, for the others: top-dose activity change, negative = inhibition, usual class: inhibitors; active = well fitted inhibition curve with a large enough effect, not every such curve was filed as active; inconclusive = small, poorly fitted or top-dose-only effect, or another doubt; inactive = no such curve, though single readings can be large or run the other way; also: potency is read from the fitted curve at half-maximal effect
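NADH formation kinetics: reaction with 30 uM PGE2 and 1 mM NAD+ (final), 20 nM enzyme, Tris-HCl pH 8 with Tween 20, after 15 min compound preincubation at room temperature. Fluorescence change, last versus first of five reads.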
NPSR antag: qHTS Assay for Antagonists of the Neuropeptide S Receptor: cAMP Signal Transduction. 220,000 tested, 1% active. Potency, µM (top dose mostly 38.3 µM), for the others: top-dose activity change, negative = inhibition, most hits filed as inhibitors. CHO-NPSR cells, cAMP TR-FRET, antagonist mode. AID 1461, 2008; also: potency is read from the fitted curve at half-maximal effect; nearly all actives have a fitted effect of over 50% in size
ALOX12 inhib: qHTS Assay for Inhibitors of 12-hLO (12-human lipoxygenase); AID 1452, 2008; Potency, µM (top dose mostly 57.1 µM), for the others: at the top dose activity change, negative = inhibition, usual class: inhibitors; 150,000 tested, 0.12% active; purified 12-hLO, xylenol orange hydroperoxide absorbance; also: potency is read from the fitted curve at half-maximal effect; nearly all actives have a fitted effect of over 55% in size
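Xylenol orange chromogenic assay: hydroperoxide from 12hLO oxidises Fe(II), giving red-shifted Fe(III)-XO absorbance. Conditions: 150 nM enzyme, 40 uM arachidonic acid, 25 mM Hepes pH 7.0, 0.01% Triton X-100, 30 min, room temperature.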
IMPase cell inh: qHTS Assay for Identifying the Cell-Membrane Permeable IMPase Inhibitors. 120,000 tested, under 10 active. AID 901, 2007. CHO-M1 cells, IP1 accumulation, HTRF TR-FRET ratio. inhibition (IP1 accumulation), % at 46.1 µM; active = well fitted curve in the direction sought with a large enough effect in the signal ratio, not every such curve was filed as active; inconclusive = small, poorly fitted or top-dose-only effect, or a change in a side signal; inactive = no such curve, though single readings can be large or run the other way; the % refers to the signal ratio;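 also: cells stimulated with carbachol in lithium chloride buffer; plate controls were DMSO basal wells for no effect and reference inhibitor wells for full effect; higher means more IMPase inhibition seen as more IP1 and lower FRET ratio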
Target sequence (P97697 whole entry, looked up): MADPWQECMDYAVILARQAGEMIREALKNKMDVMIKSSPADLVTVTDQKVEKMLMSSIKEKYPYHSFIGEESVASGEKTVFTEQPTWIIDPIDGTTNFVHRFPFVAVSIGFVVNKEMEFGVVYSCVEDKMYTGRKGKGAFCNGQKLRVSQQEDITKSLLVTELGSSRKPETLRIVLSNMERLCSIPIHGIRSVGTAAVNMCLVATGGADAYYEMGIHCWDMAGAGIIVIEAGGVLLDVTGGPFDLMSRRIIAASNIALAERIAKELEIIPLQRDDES
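In this qHTS, compounds (final up to 46 uM) act on CHO-M1 cells that are then activated through the M1 receptor with carbachol, in pH 7.4 buffer containing 50 mM LiCl, for 30 min. IP1 accumulation is quantified by the IP-One immunoassay.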
* = called active by the depositor; ? = inconclusive; . = no result given; [ ] = another dose, or the depositor's remark. Unless noted, calls follow the shape of the dose curve; as a rule, active = well fitted curve in the direction sought with a large enough effect; inconclusive = small, poorly fitted or top-dose-only effect, or another doubt; inactive = no such curve, though single readings can be large; an effect the other way counts as inactive or inconclusive. Unless noted, % is scaled to controls: 0 for no effect and ±100 for the full control effect.

SMILES	ALDH1A1 inh	IMPase Li cell	HPGD block	NPSR antag	ALOX12 inhib	IMPase cell inh
O=C(O)Cc1c[nH]c2ccc(O)cc12	?	21%	22µM*	?	-4%	9
Clc1ccc(OCc2nnc(SCc3nnc(-c4ccccc4)o3)o2)c(Cl)c1	?	28%[38.3 µM]	7.9µM*	?	-18%	-3
O=C(c1ccccc1Cl)N1CCc2ccccc2C1	?	4%	4.5µM*	-8%[46.1 µM]	1%	-6
O=C(CC1(O)C(=O)N(Cc2ccccc2Cl)c2ccccc21)c1ccco1 (stereo not drawn)	1.3µM*	17%[38.3 µM]	-1%	-19%[46.1 µM]	-4%	3
COc1ccc(-n2c(C)cc(C(=O)NC3CCCCC3)c2C)cc1	7.9µM*	5%[38.3 µM]	1.1µM*	?	4%	11
CCc1ccc2c(c1)[C@H]1OCC[C@H]1[C@@H](c1cccs1)N2	-2%	5%	-20%	-35%	0%	.
CC(=O)[C@@H]1[C@@H](C(=O)c2ccc(F)cc2)[C@]2(C(=O)Nc3ccccc32)[C@H]2C=Cc3cc(F)ccc3N12	.	.	.	-41%	.	.
Cc1cccc(-n2c(-c3csc4ccccc34)n[nH]c2=S)c1	?	-1%	14µM*	-15%	-7%	.
N#Cc1ccc(NC(=O)CNc2cc(S(=O)(=O)N3CCOCC3)ccc2NCC2CCCO2)cc1 (stereo not drawn)	18µM*	4%	.	-25%	.	.
O=S(=O)(NC1CCCCC1Oc1ccccc1)c1ccccc1 (stereo not drawn)	16µM*	1%	-11%	-6%[46.1 µM]	-2%	-4
O=C1OC(c2ccccc2)=C/C1=C/N1CCOCC1	7.9µM*	15%	-19%	-8%[46.1 µM]	-1%	9
COc1cc(/C=C2\SC(=O)N(Cc3ccc(F)cc3)C2=O)cc([N+](=O)[O-])c1O	0.71µM*	11%	.	-35%	.	.
O=C(CSc1nnc(-c2ccco2)c(-c2ccco2)n1)Nc1ccccc1	2µM*	5%[38.3 µM]	25µM*	-16%[46.1 µM]	?	4
O=C(CCCCCn1c(=S)[nH]c2ccc(N3CCOCC3)cc2c1=O)NCc1ccc2c(c1)OCO2	1%	?	.	-59%	.	.
COc1ccc(CN(C(C)=O)c2cccc(C)c2C)cc1	5µM*	44%[38.3 µM]	-4%	-3%[46.1 µM]	-7%	10
COc1ccc(S(=O)(=O)N2CCOCC2)cc1NC(=O)CN(C)Cc1c(F)cccc1Cl	?	11%	.	-14%	.	.
Cn1c(NC(=O)/C=C/c2ccco2)cc(=O)n(C)c1=O	?	2%	-7%	-18%	-8%	.
CCOC(=O)c1nc(C)sc1-c1ccnn1S(=O)(=O)c1ccc(C)cc1	3.2µM*	.	.	51%	.	.
COc1cc(C=O)ccc1O	25µM*	5%	-15%	.	-2%	-5
O=C(CN(C1CC1)S(=O)(=O)c1ccc(S(=O)(=O)N2CCCCCC2)cc1)Nc1ccccc1	5%	8%[38.3 µM]	0%	-6%[46.1 µM]	-5%	4
COc1cc(C2C(S(=O)(=O)c3ccccc3)CON2C)ccc1OCc1ccc(F)cc1 (stereo not drawn)	2%	9%	.	-23%	.	.
Cc1ccc(Sc2c(O)c3ccccc3n(C)c2=O)cc1	-6%	10µM*	-9%	-23%	-5%	.
CCOC(=O)C1CCCN(CC(O)COc2cccc(C)c2)C1 (stereo not drawn)	7%	-11%	25µM*	6%	1%	.
COc1ccc(N2C(=O)/C(=C/c3ccc([N+](=O)[O-])cc3)C=C2c2ccccc2)cc1	?	3%[38.3 µM]	-3%	-13%[46.1 µM]	-10%	-3
C[N+]1(C)CC2([N+](=O)[O-])CC=C(Oc3ccccc3)C([N+](=O)[O-])(C2)C1 (stereo not drawn)	12%	-2%	2%	10%	1%	4
SMILES	ALDH1A1 inh	IMPase Li cell	HPGD block	NPSR antag	ALOX12 inhib	IMPase cell inh
COCCN(C(=O)Cn1nnc2ccccc21)C(C(=O)NC1CCCC1)c1cc(OC)ccc1OC (stereo not drawn)	-2%	12%[38.3 µM]	-12%	-17%[46.1 µM]	1%	7
CCC(C)NC(=O)CNC(=S)N(Cc1ccccc1F)C1CCCCC1 (stereo not drawn)	10µM*	4%	.	-38%	.	.
COc1cccc(NC(=O)c2oc3ccccc3c2NC(C)=O)c1	3%	-8%[38.3 µM]	-14%	-11%[46.1 µM]	-1%	1
CC(=O)c1c(C)[nH]c(C(=O)CSc2ncnc3sc(-c4ccccc4)cc23)c1C	-14%	8%	-17%	6%	-1%	.
Cn1c(NC(=O)Cc2cccc3ccccc23)cc(=O)n(C)c1=O	14µM*	-1%	.	-5%	.	.
C/C(=N/NC(=O)c1ccc(Br)o1)C(C)C	-4%	-8%	-8%	7%	-2%	.
O=C(CSCc1ccc(Cl)cc1)NN=C1CCCC1	?	0%	-3%	6%	-2%	.
COC(=O)c1ccc(NC(=O)CN2CCN(c3cccc(Cl)c3)CC2)cc1	-7%	39%[38.3 µM]	-8%	-12%[46.1 µM]	-6%	-16
Cc1ccccc1OCC(=O)N/N=C/c1cn(Cc2ccccc2)c2ccccc12	?	7%	?	-20%	4%	10
CCN(C(=O)CSc1nnc(-c2c[nH]c3ccccc23)o1)C1CCS(=O)(=O)C1 (stereo not drawn)	4%	-8%	.	8%	.	.
O=C(CSCc1nc2c(nnn2Cc2ccc(F)cc2)c(=O)[nH]1)Nc1c(Cl)cc(Cl)cc1Cl	2%	?	.	-43%	.	.
CCn1c(Cn2nnc(-c3ccccc3)n2)nnc1SCC(=O)Nc1ccccc1	9%	11%[38.3 µM]	-12%	-13%[46.1 µM]	1%	-6
C=CCSc1nnc2c(n1)OC(c1c(C)[nH]n(-c3ccccc3)c1=O)Nc1ccccc1-2 (stereo not drawn)	-15%	5%[38.3 µM]	-12%	-20%[46.1 µM]	2%	-5
Cc1ccc(C)c(Nc2ncccc2C(=O)NCc2cccs2)c1	-9%	24%	25µM*	-44%	0%	.
Cc1ccc(N2C(=O)NC(NC(=O)C(C)(C)C)(C(F)(F)F)C2=O)cc1C (stereo not drawn)	-2%	-1%	2%	-2%	-3%	.
CCOC(=O)C1=C(C)N=C2SC(C)C(=O)N2C1c1ccc(OC(C)=O)c(OC)c1 (stereo not drawn)	-2%	6%	-2%	-10%[46.1 µM]	-5%	3
COc1ccc2c(C)cc(SCC(=O)N3CCOCC3)nc2c1	22µM*	3%[38.3 µM]	-22%	6%[46.1 µM]	-1%	8
C=CCN(c1cccc(C(F)(F)F)c1)S(=O)(=O)c1cccc(C(=O)OCC(=O)NCCC)c1	0%	.	.	-26%[46.1 µM]	2%	13
